Only some compounds are listed: those with a hit (about 21% of all), similar ones and a draw of the others.
DRD3 antagonist: D3 dopamine receptor (human) antagonism; P35462; D3R cells, DiscoveRx beta-arrestin luminescence, antagonist mode; stronger effect = lower value; max response, negative = inhibition, %; 360,000 tested, 2.5% active; AID 652054; in the data active = max response below about -50%; inconclusive = no clear call, values can overlap the other calls
Target sequence (P35462 whole entry, looked up): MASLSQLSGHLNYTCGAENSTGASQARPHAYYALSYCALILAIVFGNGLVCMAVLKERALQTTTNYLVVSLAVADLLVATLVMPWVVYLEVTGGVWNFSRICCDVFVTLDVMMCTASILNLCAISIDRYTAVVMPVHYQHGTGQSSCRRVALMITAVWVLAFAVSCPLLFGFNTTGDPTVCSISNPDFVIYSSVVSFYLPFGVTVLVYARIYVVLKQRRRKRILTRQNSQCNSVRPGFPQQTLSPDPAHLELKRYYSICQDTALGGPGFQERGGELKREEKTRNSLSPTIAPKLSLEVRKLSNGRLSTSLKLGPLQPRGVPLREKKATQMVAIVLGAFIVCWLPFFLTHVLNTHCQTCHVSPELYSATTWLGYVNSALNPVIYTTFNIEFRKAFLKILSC
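Cells expressing the human receptor were seeded at 1500 cells/well, incubated overnight at 37 degrees C in 5% CO2, then exposed to library compounds with dopamine controls for 90 minutes at 37 degrees C before luminescent detection.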
DT40 TDP1 no CPT: qHTS for Inhibitors of human tyrosyl-DNA phosphodiesterase 1 (TDP1): qHTS in cells in absence of CPT. DT40 Tdp1-/- hTDP1 cells, no CPT, ATP luminescence, 48 h. Potency, µM (top dose mostly 46.2 µM), hits mostly inhibitors. 420,000 tested, 15% active; also: nearly all actives have a fitted effect of over 55% in size
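Compound effects on proliferation are scored in DT40 Tdp1-/-;hTDP1 cells in the absence of CPT. ATP levels (CellTiter-Glo luminescence) are recorded after a ≥48 hr, 37 °C incubation.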
IL1B secr inh: inflammasome signaling inhibition, IL-1 beta readout; 360,000 tested, 4.7% active; activity change, % at 57.5 µM; THP-1 LPS/ATP IL-1B secretion, AlphaLISA, 16 h; stronger effect = lower value; in the data active = activity change below about -50%; inconclusive = mostly about -30% to -49%
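Secreted IL-1B measured by AlphaLISA bead assay after 16 h compound exposure of THP-1 cells; compounds (final up to 57.5 uM) added 1 h before LPS (250 ng/mL) and ATP (1.25 mM) stimulation; lower signal means less secretion.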
DT40 TDP1 CPT: growth inhibition of DT40 Tdp1-/-;hTDP1 cells with camptothecin (screen for TDP1 inhibitors). 420,000 tested, 12% active. Potency, µM (series often up to 46.2 µM), hits mostly inhibitors. AID 686979. chicken DT40 Tdp1-/-;hTDP1 cells + 20 nM CPT, ATP luminescence, 48 h; also: nearly all actives have a fitted effect of over 55% in size
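Cell growth measured by CellTiter-Glo luminescence after a minimum 48 h, 37 C compound exposure with 20 nM CPT in Tdp1-knockout DT40 cells stably expressing hTDP1, seeded 400/well; qHTS titration format.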
ClpP mod: qHTS Assay for Activators of ClpP | ATP-dependent Clp protease proteolytic subunit (Bacillus subtilis (strain 168)), P80244 | purified B. subtilis ClpP, FRET peptide cleavage, 20 min | Potency, µM (series often up to 57.5 µM) | 340,000 tested, 1.9% active | AID 651965, 2013; active = well fitted falling curve with a large enough effect; inconclusive = small, poorly fitted or top-dose-only effect; inactive = no such curve, though single readings can be large or run the other way; also: the source files actives as falling curves though it sought activators and does not explain the sign; nearly all actives have a fitted effect of over 65% in size
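Buffer: 100 mM Tris/HCl pH8, 100 mM KCl, 0.05% low protease BSA, 2.5% glycerol, 0.01% Tween-20. ClpP 10 microg/mL final; 20 min RT; delta FRET normalized to ADEP and DMSO controls.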
DRD3 agonist: activates the human D3 dopamine receptor; 410,000 tested, 0.58% active; P35462; max activation, %; D3R DiscoveRx beta-arrestin cells, luminescence, 90 min; AID 652048; in the data active = max activation above about 30%
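Agonist-mode cell screen: cells plated at 1500/well and incubated overnight at 37 °C, then exposed to library compounds for 90 min at 37 °C. Detection reagent was added for 30–60 min at room temperature, and luminescence was read.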
Large screens that a line does not name were inactive. Unless noted, calls follow the shape of the dose curve; as a rule, active = well fitted inhibition curve with a large enough effect; inconclusive = small, poorly fitted or top-dose-only effect; inactive = flat fitted curve, though single readings scatter.

O=C(CC(c1ccccc1)c1ccccc1O)NCCN1CCOCC1 (stereo not given)	DRD3 antagonist -54.9
O=S(=O)(NCCCN1CCOCC1)c1ccc(Cl)s1	DT40 TDP1 no CPT 23µM, DT40 TDP1 CPT inconclusive
CCOC(=O)c1ccc2c(c1)N(Cc1ccccc1C)C(=O)c1ccccc1S2=O (stereo not given)	DT40 TDP1 no CPT inconclusive, DT40 TDP1 CPT 14µM
COc1ccccc1-c1nc(SCC(=O)NCc2ccccc2)c2c(=O)n(C)c(=O)n(C)c2n1	none (no result: DRD3 antagonist, IL1B secr inh)
O=C(COc1ccc2c(c1)C(=O)CC1(CCCCC1)O2)NCc1ccccc1	DT40 TDP1 no CPT 21µM, DT40 TDP1 CPT inconclusive
O=S(=O)(c1ccccc1)c1nc(-c2ccc(F)cc2)oc1NCC1CCCO1 (stereo not given)	DT40 TDP1 no CPT inconclusive
Cc1cc(C)nc(-n2nc(C)c3c2NC(=O)CC3c2cc(F)ccc2F)n1 (stereo not given)	DT40 TDP1 no CPT 23µM, DT40 TDP1 CPT inconclusive (no result: DRD3 antagonist, IL1B secr inh)
O=C(CSc1nccn1Cc1ccco1)Nc1ccc(OC(F)(F)F)cc1	DT40 TDP1 CPT inconclusive (no result: DRD3 antagonist, IL1B secr inh)
O=C(CCNC(=O)c1ccc([N+](=O)[O-])cc1)NCCc1ccccc1	DT40 TDP1 no CPT inconclusive, IL1B secr inh -57, DT40 TDP1 CPT inconclusive (no result: ClpP mod)
CC[N+]1(CC(=O)c2ccc(Cl)cc2)CCCCC1	none (no result: DRD3 antagonist, IL1B secr inh, DRD3 agonist)
Cn1cnc2c(N/N=C/c3cccs3)ncnc21	DT40 TDP1 no CPT inconclusive, IL1B secr inh -91, DT40 TDP1 CPT inconclusive (no result: ClpP mod)
CCOc1c(C)cc(-c2ncccc2O)cc1C	DRD3 antagonist inconclusive, DT40 TDP1 CPT inconclusive, ClpP mod 28µM
CCc1nn(CC(=O)NCCc2ccc(S(N)(=O)=O)cc2)c(=O)c2cc3sccc3n12	none (no result: ClpP mod)
COc1ccc(Br)cc1S(=O)(=O)NCCCN1CCOCC1	DRD3 antagonist -90
CCCCNC(=O)CSc1nc2n[nH]c(C)c2c(=N)n1-c1cccc(C)c1	DT40 TDP1 no CPT 11.6µM, DT40 TDP1 CPT 18.4µM (no result: DRD3 antagonist, IL1B secr inh)
Cc1nc(SCC(=O)NCc2cccs2)nc(C)c1C	none (no result: ClpP mod)
O=C(Nc1cccc([N+](=O)[O-])c1)Nc1ccc2c(c1)OCCO2	DT40 TDP1 no CPT inconclusive, DT40 TDP1 CPT inconclusive (no result: ClpP mod)
CCOC(=O)C1CCCCN1Cc1cccc(Oc2ccccc2)c1 (stereo not given)	DT40 TDP1 no CPT inconclusive (no result: ClpP mod)
c1cc2c(c(CC3CO3)c1CC1CO1)OCCOCCOCCOCCO2 (stereo not given)	DT40 TDP1 no CPT 2.3µM, DT40 TDP1 CPT 2.1µM
CC(C)Cn1cnc2c(c(-c3ccccc3)c(-c3ccccc3)n2Cc2ccco2)c1=N	DRD3 antagonist -62, DT40 TDP1 no CPT 18µM, IL1B secr inh -65, DT40 TDP1 CPT 21µM
Cc1ccc(OC(=O)c2ccc(S(=O)(=O)N(C)C)cc2)c(-n2nc3ccccc3n2)c1	none
O=C(COC(=O)c1ccc(Cl)c(S(=O)(=O)N2CCCCCC2)c1)NCc1ccccc1	DT40 TDP1 no CPT inconclusive, DT40 TDP1 CPT 23µM
c1ccc(CSc2ncccn2)cc1	none
Nc1ccccc1S(=O)(=O)NCCCCc1ccccc1	DT40 TDP1 no CPT inconclusive
CCN(CC)S(=O)(=O)c1ccc(C(=O)NC2CC(=O)N(c3ccc4c(c3)OCCO4)C2)cc1 (stereo not given)	DT40 TDP1 no CPT inconclusive (no result: DRD3 antagonist, IL1B secr inh)
CCCN1CCN(C(=O)Cn2c(-c3cccs3)cc3ccccc32)CC1	DT40 TDP1 no CPT inconclusive, DT40 TDP1 CPT inconclusive, ClpP mod 31.6µM (no result: DRD3 antagonist, IL1B secr inh)
Cc1ccc(C)c(CN2C(=O)C(=O)c3ccccc32)c1	DT40 TDP1 no CPT 0.92µM, DT40 TDP1 CPT 1.2µM (no result: DRD3 antagonist, IL1B secr inh)
O=C(CC1N=C2c3ccccc3N=C(SCc3ccccc3F)N2C1=O)NCc1ccc2c(c1)OCO2 (stereo not given)	DT40 TDP1 no CPT inconclusive, DT40 TDP1 CPT 18.4µM (no result: DRD3 antagonist, IL1B secr inh)

Source: PubChem
